# Results filed as inconclusive are left out. A number with no mark means an inactive call. The source made the active and inactive calls. Calls follow the shape of the dose curve; as a rule, active = well fitted inhibition curve with a large enough effect; inconclusive = small, poorly fitted or top-dose-only effect; inactive = flat fitted curve, though single readings scatter.
# Test system: CP191
# Assay: qHTS profiling for inhibitors of Plasmodium falciparum proliferation (AID 504749);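 also: 0% = DMSO vehicle and full inhibition = artemisinin control; nearly all actives have a fitted effect of over 60% in size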
# Settings: P. falciparum in erythrocytes, SYBR Green DNA, 72 h; series mostly up to 28.7 µM; activity, negative = inhibition: at the top concentration
# Summary of the method: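 Readout was DNA-dye fluorescence from lysed cultures, ex 485/em 535 nm. Parasitized red cells had grown 72 h with compound; data scaled between 0.29 uM artemisinin and DMSO wells and corrected using vehicle-only plates.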
Compound,"activity, negative = inhibition",Potency
[O-][n+]1cccc(CO)c1,4.63%,
Cc1cccc(C)c1NC(=O)CN(CC(=O)O)CC(=O)O,5.71%,
O=C(O)[C@@H]1CSCN1,-1.46%,
COc1cc2[nH]c(=O)[nH]c(=O)c2cc1OC,6.19% [at 12.8 µM],
N[C@@H](CSCCCO)C(=O)O,4.46%,
O=c1[nH]c(=O)c2[nH]c(=O)[nH]c2[nH]1,2.51%,
CCCCCCCCCCCCCCCCCCOCC(O)CO (stereo unspecified),-2.17%,
O=C(O)c1ccccc1-c1ccc(C(F)(F)F)cc1,0.27%,
C[C@](N)(Cc1ccc(O)cc1)C(=O)O,3.69%,
O=C1OC(OC(=O)c2cccnc2Nc2cccc(C(F)(F)F)c2)c2ccccc21 (stereo unspecified),3.1%,
Nc1ccc(S(=O)(=O)Nc2ccccc2)cc1,13.2%,
NC(=O)NNc1ccccc1,,inactive
CC1(C)[C@@H]2CC[C@@]1(C)C(=O)C2,-0.431%,
CCC(=O)Nc1ccc(O)cc1,2.36%,
CC1(C)CO[C@@H](CC(=O)O)CN1,5.65%,
CCCCc1ncc(/C=C(\Cc2cccs2)C(=O)O)n1Cc1ccc(C(=O)O)cc1,0.47%,
NCCNCCNCCNCCN,0.73%,
CCN(CC)CCSC(=O)C(c1ccccc1)c1ccccc1,,inactive

Compound,"activity, negative = inhibition",Potency
C=Cc1c(C)c2cc3[nH]c(cc4nc(cc5nc(cc1[nH]2)C(C)=C5CCC(=O)O)C(CCC(=O)O)=C4C)c(C)c3C=C,6.58%,
NCC(=O)CCC(=O)O,13.7%,
COc1cc(C(=O)N2CCOCC2)cc(OC)c1OC,,inactive
Cc1cccc(Nc2cc(Cl)nc(SCC(=O)O)n2)c1C,7.77%,
O=C(O)COc1nn(Cc2ccccc2)c2ccccc12,12.2%,
CC(=O)NC(Cc1ccccc1)C(=O)O (stereo unspecified),8.58%,
Cc1cc(CC(=O)O)n(C)c1C(=O)c1ccc(Cl)cc1,,inactive
CCCOC(=O)c1ccccc1,1.49%,
CCCCC(CC)COC(=O)c1ccccc1O (stereo unspecified),0.255%,
Oc1cccc(O)c1,3.1%,
CC(=O)CCC(=O)O,9.34%,
COc1cc(C)c(Cc2cnc(N)nc2N)cc1OC,0.471%,
CCN(CC)CCNC(=O)c1cc(Cl)c(N)cc1OC,1.76%,
CCCn1cnc2c1c(=O)n(CCCCC(C)=O)c(=O)n2C,-21%,
O=C1c2c(O)cccc2Cc2cccc(O)c21,10.2%,
Cc1ncc(COP(=O)(O)O)c(C=O)c1O,-3.75%,
O=c1cc(CO)occ1O,5.29%,
COc1ccc2c(c1)C(=O)N(CCc1ccc(S(=O)(=O)NC(=O)NC3CCCCC3)cc1)C(=O)C2(C)C,11.7% [at 12.8 µM],

# — PubChem BioAssay (NCATS)
